Hits are enriched below; roughly 3.5% of the tested compounds scored in any of these assays.
MITF inh: MITF inhibitors, primary screen, biochemical, AlphaScreen, human. Microphthalmia-associated transcription factor (Homo sapiens), O75030. AlphaScreen MITF homodimerization, bead proximity signal. inhibition, % at 2.6 µM. hit rate 0.91% among 650,000. AID 1259374, 2018; in the data active = inhibition above about 50%;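 also: 0% = vehicle wells with protein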
TEAD-YAP block: TEAD-YAP interaction inhibition, primary screen, TEAD-YAP interaction inhibitor project, luminescence, HEK-TIYL cells. TEAD-Gal4/YAP UAS-luciferase luminescence. inhibition, % at 9.12 µM. hit rate 1.4% among 640,000. AID 1259422, 2018; in the data active = inhibition above about 32%;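 also: 0% = median of test compound wells and 100% = reference inhibitor wells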
FBW7 act: FBW7 E3 ligase activators, primary screen, biochemical, AlphaScreen, human | F-box/WD repeat-containing protein 7 (Homo sapiens), Q969H0 | AlphaScreen FBW7–phospho-cyclin E peptide binding, activator screen | normalized activity (activation), % at 26.1 µM | hit rate 0.13% among 650,000; in the data active = normalized activity above about 1.9%;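 also: purified mutant Fbw7 with reduced substrate affinity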
GPR151 ag: activators of human GPR151, primary screen, cell-based, PathHunter beta-arrestin, luminescence; G-protein coupled receptor 151 (Homo sapiens), Q8TDV0; PathHunter beta-arrestin GPR151 cells; activation, % at 11.2 µM; hit rate 1% among 650,000; in the data active = activation above about 4.9%;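 also: 0% = median of compound wells and 100% = cells with positive control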
Target sequence (Q8TDV0 whole entry, looked up): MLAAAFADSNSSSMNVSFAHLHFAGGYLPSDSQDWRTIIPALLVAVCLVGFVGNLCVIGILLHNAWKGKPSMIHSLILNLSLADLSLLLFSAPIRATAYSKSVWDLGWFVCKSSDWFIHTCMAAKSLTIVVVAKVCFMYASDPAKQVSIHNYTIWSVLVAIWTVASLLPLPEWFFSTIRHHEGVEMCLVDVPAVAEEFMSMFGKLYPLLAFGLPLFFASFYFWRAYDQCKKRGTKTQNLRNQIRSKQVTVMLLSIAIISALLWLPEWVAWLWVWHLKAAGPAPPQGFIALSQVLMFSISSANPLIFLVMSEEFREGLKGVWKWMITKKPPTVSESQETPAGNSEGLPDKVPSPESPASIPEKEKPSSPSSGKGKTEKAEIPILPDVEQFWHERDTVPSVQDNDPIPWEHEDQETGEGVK
Starred values were filed as active, the others as inactive; ! = a repeat was not active.

SMILES	MITF inh	TEAD-YAP block	FBW7 act	GPR151 ag
O=C(OCc1cc(=O)n2c(n1)sc1ccccc12)C12CC3CC(CC(O)(C3)C1)C2	19.1	75.1*	-0.1	-1.3
CCn1c(/C=C/c2ccc(OC)cc2)nc2ccccc21	-7.4	72.0*	0.2	-8.5
C=CCn1c(C)cc(C2=NNC(=Nc3ccccc3OC)SC2)c1C	-12.1	72.5*	-0.5	1.2
COC(=O)C(C)Oc1ccc2c(C)c(Cc3ccccc3)c(=O)oc2c1 (stereo unspecified)	-18.9	-5.9	0.5	0.1
CCC(C)NC(=O)CSc1nc2ccccc2c(=O)n1CCCN1CCCCC1CC (stereo unspecified)	-4.8	0.9	0.0	1.1
CC(=NCc1cccnc1)c1c(C)[nH]n(-c2nc3ccccc3s2)c1=O	7.5	42.2*	0.1	-8.2
CC1=C(C(=O)Nc2ccc(C)cn2)C(c2ccsc2)C2=C(CC(C)(C)CC2=O)N1 (stereo unspecified)	-17.1	55.1*	-0.3	-0.2
COc1ccc(N=Cc2sc3ccccc3c2O)cc1	-9.0	85.3*	0.0	-10.4
CCc1nc(SCC(=O)c2ccc(OC)c(C)c2)n[nH]1	2.0	-7.8	-0.1	-0.9
Cc1ccc(-c2cnc(Nc3ccc(C)c(NS(C)(=O)=O)c3)c3nccn23)cc1	-1.3	14.0	-0.1	0.6
Cc1cc(=O)[nH]c(NC2CCN(C(=O)N3c4ccccc4Sc4ccccc43)CC2)n1	-0.9	56.3*	-0.1	-1.0
CCOc1cc(C2CC(=O)Nc3c2ccc2ccccc32)ccc1OC(=O)C1CC1 (stereo unspecified)	0.5	-9.0	-0.1	1.7
COc1ccc(-c2cncc3ccc(C(=O)NCc4ccncc4)nc23)cc1	13.7	76.6*	-0.6	-1.5
CC(C)(C)C(=O)CSc1nc2cc(C(=O)NCc3ccccc3Cl)ccc2c(=O)n1Cc1ccccc1	18.1	8.7	1.1	0.4
Cc1nc(SCC(=O)Nc2nc3ccccc3s2)c(C#N)c(C)c1C	-4.4	95.0*	0.1	2.6
COc1ccc(-c2cc(N3CCN(C/C=C/c4ccccc4)CC3)ncn2)cc1	-8.9	35.3*	0.0	0.8
COc1ccccc1CNC(=O)C(=O)NC(C)c1ccccc1 (stereo unspecified)	17.2	-3.4	0.4	-0.5
Oc1ccc(Br)cc1CN1CCN(Cc2c[nH]c3ccccc23)CC1	57.6*	0.7	0.1	-1.1
O=c1c(-c2ccccc2)c(N2CCN(c3ccccc3F)CC2)c1=O	2.1	-8.4	-0.1	-0.1
Cc1ccc(C)c(Nc2cc(C)nc(-c3ccccc3O)n2)c1	-9.6	40.9*	-0.2	0.1
C=CCNC(=O)C1CCN(c2c3c(nc4ncnn24)CCC3)CC1	9.9	0.3	0.0	-0.1
CC(C)n1cnc2c(NC3CC3)nc(Nc3cnccn3)nc21	7.7	38.5*	0.1	2.2
O=C(CC1C(=O)NCCN1C1Cc2ccccc2C1)NCCc1cccs1 (stereo unspecified)	-9.9	3.5	-0.1	2.4
CCOC(=O)c1c(NC(=O)C(CC)Sc2nnc3c4ccccc4n(Cc4ccccc4)c3n2)sc2c1CCCC2 (stereo unspecified)	5.8	7.1	0.1	1.4
COc1ccc(CCNc2nc(NC(C)(C)CO)nc(N3CCCC3)n2)cc1OC	14.8	-2.2	0.1	-0.8
SMILES	MITF inh	TEAD-YAP block	FBW7 act	GPR151 ag
CS(=O)(=O)Nc1cccc(-c2ccnc(Nc3ccccc3)n2)c1	9.5	67.8*	0.0	-0.3
C[C@H](Nc1nc(-c2cccc3ncccc23)cnc1N)c1ccccc1	13.6	59.7*	0.1	-0.7
Cc1[nH]nc2c1C(c1ccc(F)c(Br)c1)C(C#N)=C(N)O2 (stereo unspecified)	15.2	5.8	0.2	-1.5
COc1ccc(-c2cc(=O)c3c(O)cc(O)cc3o2)cc1	13.0	52.6*!	0.0	0.9
O=S(=O)(Nc1cccc(N2CCC(NCCc3ccco3)CC2)c1)c1ccc(F)cc1	60.8*	-9.4	0.7	1.1
CCCn1cc(NC(=O)C2=CC(c3ccc(OC)cc3)=NS(=O)(=O)N2C)cn1	25.1	6.6	0.4	-1.5
COc1ccc2cc(Br)ccc2c1CC(=O)Nc1nc(C)cs1	4.4	37.8*	0.0	-0.9
Cc1ccc(CNC(=O)C2CCCN(c3nnc(N4CCCC4=O)s3)C2)cc1 (stereo unspecified)	3.2	-3.1	-0.2	-2.0
O=S(=O)(NCc1cccs1)c1ccc(Cc2ccc(S(=O)(=O)NCc3cccs3)cc2)cc1	7.1	33.6*	0.1	1.0
COCCCN1C(=O)/C(=C\c2cccc(Cl)c2)C(C(=O)OC)=C1C	11.1	3.0	-0.2	-0.4
Cc1nc(-n2nc(C3CC3)cc2NC(=O)COc2ccc3ccccc3c2)[nH]c(=O)c1C	14.2	-5.1	0.1	0.1
Cc1cc(Cl)ccc1NC(=O)C(=O)N/N=C/c1ccc([N+](=O)[O-])cc1	-0.8	-3.4	-0.2	-1.0
COC(=O)c1cnn(C(=O)c2ccncc2)c1N	-2.7	0.4	0.1	-1.8
O=C(Nc1c2c(nn1-c1ccc(Cl)cc1)CSC2)c1cc([N+](=O)[O-])ccc1Cl	6.8	5.7	-0.1	0.5
COc1ccccc1C1CC(=O)Nc2cc3c(cc21)OCO3 (stereo unspecified)	10.9	52.8*	0.0	-0.6
CC(=O)Nc1ccc(-c2nc3cccnc3s2)cc1	12.4	47.0*	-0.1	-3.6
O=C(c1ncn[nH]1)N1CCN(c2ccc([N+](=O)[O-])c(NCc3ccc(Cl)cc3)c2)CC1	-332.6	7.1	3.9*	-1.1
COc1ccc(OC)c(S(=O)(=O)Oc2c(C)cccc2C)c1	-4.8	-2.6	-0.1	2.7
c1ccc(CN2CCC(N3CCN(Cc4ccc5c(c4)OCO5)CC3)CC2)cc1	-5.4	10.1	0.6	0.3
CC1=NNC(=O)C1CC(=O)N/N=C/c1ccccc1Br (stereo unspecified)	-21.0	-1.5	-0.2	-1.1
CC(=O)Nc1ccnn1C1CCN(Cc2cnc(-c3ccccc3C)nc2)CC1	8.9	40.9*	0.0	-1.9
CC(C)(C)CNC(=O)c1cnc2ccccn12	15.5	-3.5	0.5	-0.7
COCCNC(=O)c1cn(C[C@H]2CCCN(C(=O)c3ccn[nH]3)C2)nn1	17.1	0.3	0.1	-0.2
COc1ccc(C(=O)N=c2sc3c4ccccc4ccc3n2C)cc1	1.8	3.3	0.2	0.6
O=C1N/C(=C/c2ccc3c(c2)OCO3)C(=O)N1c1cccc(Cl)c1	15.9	1.5	0.0	-0.3
SMILES	MITF inh	TEAD-YAP block	FBW7 act	GPR151 ag
CCOC(=O)C1=C(c2ccccc2)N=c2s/c(=C\c3cccc(OC)c3OCC)c(=O)n2C1c1cccc(OC)c1 (stereo unspecified)	-0.7	-41.8	-0.3	-1.7
O=C(/C=C/c1cccs1)N1CCc2ccccc21	17.9	70.2*	0.3	-6.1
CCCSc1nnc(-c2ccc(OC)cc2)o1	8.8	44.7*	1.4	-3.0
COc1cccc(Nc2nnc(Cc3ccccc3Cl)c(=O)[nH]2)c1	-3.9	46.0*	0.0	-0.5
O=C(c1ccc(Cl)cc1)c1conc1C(=O)c1cccs1	7.7	8.2	-0.1	-0.6
CCOc1ccccc1C(=O)Nc1ccsc1C(=O)OC	0.3	54.6*	0.1	0.7
COc1cccc(/C=N\Nc2cc(C)nc(-c3ccccc3O)n2)c1O	8.2	39.2*	0.0	0.4
Cc1ccc(-c2nc3n(n2)C(c2ccc(O)cc2)C2=C(CC(C)(C)CC2=O)N3)cc1 (stereo unspecified)	2.3	0.0	0.0	1.9
COc1cc(C(=O)N/N=C/c2ccc(Br)s2)cc(OC)c1OC	-2.8	59.1*	0.0	0.7

Screening data: PubChem, The Scripps Research Institute Molecular Screening Center
